Assay [1] in a line: qHTS of pediatric cancer cell lines to identify multiple opportunities for drug repurposing: Primary screen for NB1643 cells (AID 1347099). Note: nearly all actives have a fitted effect of over 50% in size. Note: potency is the fitted concentration of half-maximal effect. The method in brief: (§1)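 Cells plated at 500-1,000/well in growth medium, compounds added after 5 h. MIPE tested at 11 points (from 0.78 nM), NPC at 8 points (from 0.59 nM). CellTiter-Glo luminescence after 48 h; concentration-response curves from primary screen.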
On the technique in general: qHTS replaces the single test concentration by a dilution series.

The nature of assay [2]: qHTS of pediatric cancer cell lines to identify multiple opportunities for drug repurposing: Primary screen for LAN-5 cells (AID 1347100). Note: potency is the fitted concentration of half-maximal effect. The method in brief:
(§2)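 Cells (500-1,000/well) in growth media were settled 5 h at 37 degrees C, then given compounds for 48 h. Viability was read as CellTiter-Glo luminescence. Primary runs used MIPE at 11 points (0.78 nM-46 µM) and NPC at 8 points (0.59 nM-46 µM); follow-ups used 11 points.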

Assay [3] in a line: qHTS of pediatric cancer cell lines to identify multiple opportunities for drug repurposing: Primary screen for BT-12 cells (AID 1347101). Note: nearly all actives have a fitted effect of over 25% in size. Note: potency is the fitted concentration of half-maximal effect. The gist of the method:
(§3)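 Cells (500-1,000/well) rested 5 h, then received compounds for 48 h; metabolically active cells were measured by CellTiter-Glo luminescence. Final concentrations spanned up to 46 µM (MIPE, 11-point) or 0.59 nM-46 µM (NPC, 8-point) in primary screens, 11-point in follow-ups.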

A short description of assay [4]: qHTS of pediatric cancer cell lines to identify multiple opportunities for drug repurposing: Primary screen for Rh18 cells (AID 1347102). Note: nearly all actives have a fitted effect of over 65% in size. Note: potency is the fitted concentration of half-maximal effect. The gist of the method:
as §2

A short description of assay [5]: qHTS of pediatric cancer cell lines to identify multiple opportunities for drug repurposing: Primary screen for OHS-50 cells (AID 1347103). Note: nearly all actives have a fitted effect of over 40% in size. Note: potency is the fitted concentration of half-maximal effect. The gist of the method:
as §3

The nature of assay [6]: qHTS of pediatric cancer cell lines to identify multiple opportunities for drug repurposing: Primary screen for RD cells (AID 1347104). Note: nearly all actives have a fitted effect of over 55% in size. Note: potency is the fitted concentration of half-maximal effect. The gist of the method:
as §1

Assay [7] in a line: qHTS of pediatric cancer cell lines to identify multiple opportunities for drug repurposing: Primary screen for MG 63 (6-TG R) cells (AID 1347105). Note: nearly all actives have a fitted effect of over 50% in size. Note: potency is the fitted concentration of half-maximal effect. The method in brief: as §1
Assay [8] can be described thus: qHTS of pediatric cancer cell lines to identify multiple opportunities for drug repurposing: Primary screen for control Hh wild type fibroblast cells (AID 1347106). Note: nearly all actives have a fitted effect of over 55% in size. Note: potency is the fitted concentration of half-maximal effect. The gist of the method: as §2
Assay [9] is described as follows: qHTS of pediatric cancer cell lines to identify multiple opportunities for drug repurposing: Primary screen for Rh30 cells (AID 1347107). Note: series mostly up to about 46 µM; nearly all actives have a fitted effect of over 75% in size. The gist of the method:
as §2

Assay [10] is described as follows: qHTS of pediatric cancer cell lines to identify multiple opportunities for drug repurposing: Primary screen for SK-N-SH cells (AID 1347098).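 Note: DMSO served as neutral control and bortezomib at 2.3 µM as positive control; nearly all actives have a fitted effect of over 65% in size.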 The gist of the method:
as §3

These results are taken from PubChem BioAssay (NCATS).

Records with an inconclusive call do not appear. The source made the active and inactive calls. Calls come from the whole dose curve; as a rule, active = well fitted curve in the direction sought with a large enough effect; inconclusive = small, poorly fitted or top-dose-only effect, or another doubt; inactive = no such curve, though single readings can be large; an effect the other way counts as inactive or inconclusive.

Regarding `CC(C)NCC(O)c1ccc(N)c(C#N)c1` (stereo not drawn), the Potency result in assay [1], in assay [2], in [3], in [4], in assay [5] and in [6] was “inactive” throughout. For the same compound, the Potency entry in assay [7], in [8] and in [9] was “inactive” each time.
Take `CNC(C)Cc1ccccc1OC` (stereo not drawn): the Potency entry in assay [1], in assay [2], in assay [3], in assay [4], in assay [5] and in assay [6] was “inactive” in each case. Further, the Potency result in assay [7] and in assay [9] was “inactive” each time.
For `CN(C)C(=S)SSC(=S)N(C)C`, the Potency in assay [1] is 531 nM (active); in assay [2], 266 nM (active); in [3] it was 246 nM (active); in assay [4] it was 150 nM (active); in assay [5] it was 347 nM (active); in [6], 188 nM (active). In addition, the figures for the Potency in assay [7] and in [8] were 335 nM (active) and 299 nM (active), respectively.
Take `CCOC(=O)c1ncn2c1CN(C)C(=O)c1c(I)cccc1-2`: the Potency entry in [1], in assay [2], in assay [3], in assay [4], in assay [5] and in [6] was “inactive” each time. Also, the Potency result in assay [7] and in assay [8] was “inactive” each time.
For `CCN(CC)CCOC(=O)C(C)(c1ccccc1)c1ccccc1`, the Potency result in assay [1], in assay [2], in assay [3], in assay [4], in [6] and in [7] was “inactive” throughout. Besides, the Potency result in [8] and in assay [9] was “inactive” in each case.
For `CN1C[C@@H](NS(=O)(=O)N(C)C)C[C@@H]2c3cccc4c3c(cn4C)C[C@H]21`, the Potency result in assay [1], in assay [2], in [3], in assay [4], in assay [6] and in assay [7] was “inactive” each time. The Potency entry in [8] and in [9] was “inactive” each time.
As for `CC(C)C(Br)C(=O)NC(N)=O` (stereo not drawn), the Potency result in assay [1], in [2], in assay [3], in [4], in [5] and in assay [6] was “inactive” in each case. Also, the Potency result in assay [7], in assay [8] and in assay [9] was “inactive” each time.
As to `O=C(CBr)Nc1ccc(Cl)cc1C(=O)c1ccccc1F`, the Potency result in assay [1], in [2], in assay [3], in assay [4], in [6] and in [7] was “inactive” in each case. Besides, the Potency entry in assay [8] and in assay [9] was “inactive” throughout.
With `O=C(O)CCCCCCNC1c2ccccc2CCc2ccccc21`, the Potency result in [1], in [2], in assay [3], in assay [4], in assay [5] and in [6] was “inactive” in each case. Further, the Potency entry in assay [7], in assay [8] and in [9] was “inactive” in each case.
Take `CC(C(O)c1ccccc1)N(C)C/C=C/c1ccccc1` (stereo not drawn): the Potency result in assay [1], in assay [2], in assay [3], in [4], in assay [6] and in assay [7] was “inactive” throughout. In addition, the Potency result in assay [8] and in [9] was “inactive” each time.
Take `C[C@H](N)[C@H](O)c1ccc(O)c(O)c1`: the Potency result in assay [1], in assay [3], in assay [4], in assay [5], in assay [6] and in [8] was “inactive” throughout. In addition, the Potency result in [9] is “inactive”. The Potency in assay [2] was 26600 nM (active).
In the case of `CC#C[C@]1(O)CC[C@H]2[C@@H]3C[C@H](C)C4=CC(=O)CC[C@]4(C)[C@H]3CC[C@@]21C`, the Potency result in assay [10], in assay [6], in assay [8] and in [9] was “inactive” throughout. In addition, in assay [5], the Potency was 19500 nM (active).
For `Nc1ccc(N)cc1`, the Potency entry in [1], in [3], in [4], in [5], in [6] and in assay [7] was “inactive” throughout. Moreover, the Potency entry in [9] was “inactive”.
